Data taken from PubChem BioAssay (NCATS).
Records with an inconclusive call do not appear. Active and inactive are the calls of the source. The call rests on the fitted dose curve; in most records, active means well fitted activation curve with a large enough effect; inconclusive means small, poorly fitted or top-dose-only effect; inactive means no such curve, though single readings can be large or run the other way.

Each molecule was assayed against Arylsulfatase A (Homo sapiens) (UniProt P15289) (assay: qHTS screen for enhancers of Arylsulfatase A (ASA1): LOPAC Validation Assay (AID 720538; on activity change, positive = activation: 0% is about no effect)). Settings: ASA enzyme activity, LOPAC qHTS enhancer assay; series mostly up to 57.5 µM; activity change, positive = activation: at the top concentration.
From the text: Lysosomal storage diseases (LSDs) are caused by genetic mutations in genes encoding proteins important for normal lysosomal function. In affected patients, symptoms are usually not manifested unless the mutations result in more than 90% reduction of enzymatic activity of a specific lysosomal enzyme. […] Small molecules could function as enzyme enhancement agents by binding to and stabilizing mutant misfolded proteins in the endoplasmic reticulum (ER), allowing them to evade the ER associated degradation (ERAD), and eventually reach the lysosome. Moreover, small molecules is hypothesized to be able to enhance the residual activity of deficient lysosomal enzyme by either interacting directly with the mutant enzyme or indirectly by acting in different cellular pathways; resulting to increased levels of the mutant and partially functional protein in the lysosomal compartment.
A cell based assay in 1536 well plate format was developed to evaluate activity of the lysosomal sulfatase ASA1 enzyme. ASA1 is deficient in metachromatic leukodystrophy (MLD), an LSD characterized by progressive neurodegeneration for which specific treatment is not available. Compounds that are active may therefore have some therapeutic application for this disease. This assay was used to validate the ASA1 qHTS using the Sigma LOPAC library. In this assay increase in signal = enhanced ASA1 activity. Activation is the desired outcome for this assay.
NIH Chemical Genomics Center [NCGC]
NIH Molecular Libraries Probe Centers Network [MLPCN]
Assay Submitter (PI): Gustavo Maegawa, Johns Hopkins University School of Medicine
[2] Gieselmann V, et al. Acta Paediatr Suppl. 2008; 97: 15-21
Four microliter (~8,000 cells/well) of SV40-transformed skin fibroblasts from an MLD patient (ASA-I179S) were seeded into a 1,536 solid white plate. Cells were left to adhere for 6 hrs, followed by addition of 23 nL of compounds. Cells were incubated with compounds for 48h at 37 degree C and 5% CO2. Four microliter of 1 mM pNCS substrate/lysis buffer (0.5mM pNCS final concentration) was added and incubated for 14h at room temperature. To stop the reaction, […] of 5 N of NaOH (1N NaOH final concentration) was then added and fluorescence was measured using the ViewLux plate reader (Ex=525 nm; Em=598 nm).

Sequence of Arylsulfatase A (Homo sapiens) (P15289 whole entry, looked up): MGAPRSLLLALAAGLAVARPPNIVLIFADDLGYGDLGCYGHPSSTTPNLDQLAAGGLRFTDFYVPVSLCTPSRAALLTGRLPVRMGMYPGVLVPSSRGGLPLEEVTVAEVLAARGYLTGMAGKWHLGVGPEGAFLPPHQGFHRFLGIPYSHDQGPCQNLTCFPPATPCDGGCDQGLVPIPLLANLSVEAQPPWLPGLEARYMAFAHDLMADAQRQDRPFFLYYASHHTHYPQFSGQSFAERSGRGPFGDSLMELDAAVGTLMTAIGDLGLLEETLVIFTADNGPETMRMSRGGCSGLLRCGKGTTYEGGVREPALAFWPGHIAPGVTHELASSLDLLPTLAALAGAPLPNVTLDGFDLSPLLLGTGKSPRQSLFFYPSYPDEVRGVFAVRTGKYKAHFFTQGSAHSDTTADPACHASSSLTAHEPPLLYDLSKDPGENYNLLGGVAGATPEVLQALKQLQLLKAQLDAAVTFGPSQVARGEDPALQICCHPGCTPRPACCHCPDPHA

| SMILES | outcome | activity change, positive = activation |
| --- | --- | --- |
| C[N+]1(CCCCC[N+]2(C)CCCC2)CCCC1 | inactive | – |
| CC(CCc1ccccc1)NCC(O)c1ccc(O)c(C(N)=O)c1 (stereo not given) | – | 25.1% (inactive) |
| Oc1ccc(O)cc1 | – | -197% (inactive) |
| N[C@H](CO)C(=O)O | inactive | – |
| COc1cc2c(cc1O)CC[C@@H]1[C@@H]2CC[C@]2(C)[C@@H](O)CC[C@@H]12 | inactive | – |
| CCCC1O[C@@H]2C[C@H]3[C@@H]4CCC5=CC(=O)C=C[C@]5(C)[C@H]4[C@@H](O)C[C@]3(C)[C@]2(C(=O)CO)O1 (stereo not given in full) | inactive | – |
| COc1cc(NS(C)(=O)=O)ccc1Nc1c2ccccc2nc2ccccc12 | – | 8.99% (inactive) |
| CN1C2CCC1CC(OC(=O)c1c[nH]c3ccccc13)C2 (stereo not given) | – | -69.5% (inactive) |
| CC1(C)CCC(NC(=O)[C@@H](N)CCC(=O)O)CC1 | inactive | – |
| C[C@@H]1C(=O)NC2=Nc3cccc(Cl)c3CN21 | inactive | – |
| CC[C@H](C)C(=O)O[C@H]1CCC=C2C=C[C@H](C)[C@H](CC[C@@H]3C[C@@H](O)CC(=O)O3)[C@H]21 | inactive | – |
| Nc1cc(Cl)c(NC2=NCCN2)c(Cl)c1 | – | 1.77% (inactive) |
| COC(=O)[C@H]1[C@H]2C[C@H]3c4[nH]c5ccccc5c4CCN3C[C@H]2CC[C@@H]1O | inactive | – |
| CNCCC(Oc1ccccc1C)c1ccccc1 (stereo not given) | – | -31.9% (inactive) |
| O=C(O)c1cc2cc(Cc3cccnc3)ccc2o1 | inactive | – |
| CCCn1c(=O)[nH]c(=O)c2[nH]cnc21 | inactive; inhibitor; fitted 0.151 uM | – |
| CC(C)C[C@H]1C(=O)N2CCC[C@H]2[C@]2(O)O[C@](NC(=O)[C@@H]3C=C4c5cccc6[nH]c(Br)c(c56)C[C@H]4N(C)C3)(C(C)C)C(=O)N12 | inactive | – |
| CNCCC=C1c2ccccc2CCc2ccccc21 | – | -32.3% (inactive) |
| O=C1CCC(c2ccc(-n3ccnc3)cc2)=NN1 | inactive | – |
| N[C@@H](Cc1cnc[nH]1)C(=O)O | – | -14.6% (inactive) |
